Assay results published in PubChem BioAssay.
Active and inactive are the calls of the source.

How the values were obtained:
[1] = binders of probe aFSTL3 on microarray, primary screen, stem cell growth factor project, biochemical, small-molecule microarray, fluorescence 635/667 (AID 1064); conditions: higher = more signal;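 further: measures binding of the biotinylated anti-FSTL3 antibody to printed compounds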
[2] = binders from COS7 lysate, DM2A8 probe, primary screen, torsin A project, cell lysate, small-molecule microarray, fluorescence 635/667 (AID 1065); conditions: higher = more signal, COS7 lysate expressing mutant human TOR1A
[3] = binders of probe aFGF2 on microarray, primary screen, stem cell growth factor project, biochemical, small-molecule microarray, fluorescence 635/667 (AID 1067); conditions: higher = more signal;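 further: measures binding of biotinylated aFGF2 protein to printed compounds on slides; z-score merges feature fluorescence and signal-to-noise across triplicate slides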
[4] = binders of probe aFGF10 on microarray, primary screen, stem cell growth factor project, biochemical, small-molecule microarray, fluorescence 635/667 (AID 1071); conditions: higher = more signal;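 further: score merges 667 nm spot intensity and signal to noise from triplicate slides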
[5] = biological target: Neurogenic locus notch homolog protein 2 (Homo sapiens) (UniProt Q04721); test: Notch2 binders on small-molecule microarrays, primary screen, biochemical, small-molecule microarray, 635 nm fluorescence, stem cell growth factors (AID 1073); conditions: Notch2 binding, higher = more signal
[6] = biological target: Pro-neuregulin-1, membrane-bound isoform (Homo sapiens) (UniProt Q02297); test: NRG1 binders on small-molecule microarrays, primary screen, psychiatric disease protein project, biochemical, small-molecule microarray, fluorescence 635/667 (AID 1075); conditions: NRG1 binding, 635 nm fluorescence, higher = more signal;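 further: score combines 667 nm spot fluorescence with signal to noise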
Pro-neuregulin-1, membrane-bound isoform (Homo sapiens), sequence (Q02297 whole entry, looked up, the tested form may be a part, canonical isoform): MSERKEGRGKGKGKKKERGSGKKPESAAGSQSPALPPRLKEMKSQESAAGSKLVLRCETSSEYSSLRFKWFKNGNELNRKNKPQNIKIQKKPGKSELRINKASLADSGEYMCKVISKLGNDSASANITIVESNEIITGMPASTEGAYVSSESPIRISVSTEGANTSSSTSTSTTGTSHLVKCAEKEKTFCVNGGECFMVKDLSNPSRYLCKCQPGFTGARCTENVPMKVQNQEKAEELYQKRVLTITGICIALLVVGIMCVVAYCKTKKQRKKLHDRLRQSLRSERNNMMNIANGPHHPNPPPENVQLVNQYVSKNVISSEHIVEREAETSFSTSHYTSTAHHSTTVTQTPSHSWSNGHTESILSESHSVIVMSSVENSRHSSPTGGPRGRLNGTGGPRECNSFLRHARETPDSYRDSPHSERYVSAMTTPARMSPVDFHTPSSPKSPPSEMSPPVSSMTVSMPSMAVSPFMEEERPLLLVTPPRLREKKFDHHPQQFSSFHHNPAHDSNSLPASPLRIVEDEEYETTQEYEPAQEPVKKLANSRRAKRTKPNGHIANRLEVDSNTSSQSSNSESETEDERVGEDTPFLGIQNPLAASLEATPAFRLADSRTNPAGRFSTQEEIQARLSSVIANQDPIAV

[7] = system: Neuregulin-1 EGF-like domain; test: binders of neuregulin-1 EGF-like domain, primary screen, biochemical, small-molecule microarray, 635 nm fluorescence (AID 1081); conditions: small-molecule microarray binding, higher = more signal;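 further: binding of the protein to compounds printed on small-molecule microarray slides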
[8] = FRG1 promoter luciferase signal modulators, primary screen, FRG1 inhibition for FSHD, cell-based, C2C12 myotubes, firefly/Renilla luciferase, luminescence (AID 1084); conditions: higher = more signal, called active from +8 up or from −8 down
[9] = binders of probe aFST on microarray, primary screen, stem cell growth factor project, biochemical, small-molecule microarray, fluorescence 635/667 (AID 1086); conditions: higher = more signal;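 further: score merges 667 nm fluorescence with signal-to-noise of each printed compound spot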
[10] = binders of probe aHhip on microarray, primary screen, stem cell growth factor project, biochemical, small-molecule microarray, fluorescence 635/667 (AID 1087); conditions: higher = more signal;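 further: score merges spot fluorescence at 667nm with spot signal to noise ratio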
[11] = system: PRMT1 (protein arginine N-methyltransferase 1); test: PRMT1 binders on small-molecule microarrays, primary screen, biochemical, small-molecule microarray, 635 nm fluorescence (AID 1088); conditions: small-molecule microarray binding, higher = more signal;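 further: binding of Prmt1 protein to compounds spotted on small-molecule microarray slides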
[12] = yeast growth modulation, basal conditions, primary screen, YJM789 clinical isolate, OD600, 24 h (AID 1089);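 further: growth of clinical yeast isolate S. cerevisiae YJM 789 seeded 1000 cells per well; test concentration not given here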; conditions: S. cerevisiae YJM789 growth, higher = more signal, called active from +8 up or from −8 down
[13] = fission yeast growth modulation, primary screen, strain 972, OD600, 24 h, no modulator (AID 1090);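 further: basal condition with compound alone and no growth modifier present; test concentration not given here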; conditions: S. pombe 972 growth, higher = more signal, called active from +8 up or from −8 down
[14] = S. cerevisiae growth modulation with rapamycin, primary screen, strain BY4716, OD600, 96 h (AID 1091); conditions: higher = more signal, called active from +8 up or from −8 down; further: test concentration not given here
[15] = biological target: Torsin-1A-interacting protein 2 (Homo sapiens) (UniProt Q8NFQ8); test: LULL1 binders on small-molecule microarray, primary screen, cell lysate, human LULL1 lysate, 635/667 nm fluorescence (AID 1092); conditions: hLULL1 lysate binding, 635 nm fluorescence, higher = more signal;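 further: probe is lysate of COS7 cells overexpressing human LULL1; score merges per-feature 667 nm fluorescence with signal-to-noise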
Torsin-1A-interacting protein 2 (Homo sapiens), sequence (Q8NFQ8 whole entry, looked up): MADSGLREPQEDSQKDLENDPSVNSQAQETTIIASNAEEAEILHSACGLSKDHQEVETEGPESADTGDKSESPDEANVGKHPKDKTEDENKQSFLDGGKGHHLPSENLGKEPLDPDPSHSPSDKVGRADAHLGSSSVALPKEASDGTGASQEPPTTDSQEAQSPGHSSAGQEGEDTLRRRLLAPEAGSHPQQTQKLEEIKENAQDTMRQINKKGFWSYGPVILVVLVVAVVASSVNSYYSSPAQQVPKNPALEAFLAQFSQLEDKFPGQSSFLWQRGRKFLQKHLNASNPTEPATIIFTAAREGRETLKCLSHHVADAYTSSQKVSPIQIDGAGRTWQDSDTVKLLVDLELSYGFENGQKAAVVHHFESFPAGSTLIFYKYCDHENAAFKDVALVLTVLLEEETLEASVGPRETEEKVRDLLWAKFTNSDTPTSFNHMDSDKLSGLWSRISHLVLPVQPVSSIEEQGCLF

[16] = E. coli growth modulation, two-sided OD650, primary screen, E. coli filamentation project, strain DRC41, 24 h (AID 1093); conditions: OD650, 24 h, higher = more signal, called active from +8 up or from −8 down;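 further: MC1000 strain lacking acrAB efflux and sulA so SOS filamentation is blocked; test concentration not given here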
[17] = small-molecule microarray binders of probe aLefty2, primary screen, biochemical, biotinylated probe, 635/667 nm fluorescence (AID 1094); conditions: higher = more signal;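 further: score merges spot fluorescence near 667 nm with spot signal-to-noise ratio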
[18] = system: Noggin (protein binding on small-molecule microarray); test: Noggin binders on small-molecule microarray, primary screen, biochemical, 635/667 nm fluorescence (AID 1095); conditions: 635 nm fluorescence, higher = more signal;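 further: score merges 667 nm feature fluorescence with signal to noise over triplicate slides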
[19] = biological target: Neurogenic locus notch homolog protein 3 (Homo sapiens) (UniProt Q9UM47); test: NOTCH3 binders on small-molecule microarray, primary screen, biochemical, 635/667 nm fluorescence (AID 1096); conditions: NOTCH3 binding, 635 nm fluorescence, higher = more signal
Neurogenic locus notch homolog protein 3 (Homo sapiens), sequence (Q9UM47 whole entry, looked up): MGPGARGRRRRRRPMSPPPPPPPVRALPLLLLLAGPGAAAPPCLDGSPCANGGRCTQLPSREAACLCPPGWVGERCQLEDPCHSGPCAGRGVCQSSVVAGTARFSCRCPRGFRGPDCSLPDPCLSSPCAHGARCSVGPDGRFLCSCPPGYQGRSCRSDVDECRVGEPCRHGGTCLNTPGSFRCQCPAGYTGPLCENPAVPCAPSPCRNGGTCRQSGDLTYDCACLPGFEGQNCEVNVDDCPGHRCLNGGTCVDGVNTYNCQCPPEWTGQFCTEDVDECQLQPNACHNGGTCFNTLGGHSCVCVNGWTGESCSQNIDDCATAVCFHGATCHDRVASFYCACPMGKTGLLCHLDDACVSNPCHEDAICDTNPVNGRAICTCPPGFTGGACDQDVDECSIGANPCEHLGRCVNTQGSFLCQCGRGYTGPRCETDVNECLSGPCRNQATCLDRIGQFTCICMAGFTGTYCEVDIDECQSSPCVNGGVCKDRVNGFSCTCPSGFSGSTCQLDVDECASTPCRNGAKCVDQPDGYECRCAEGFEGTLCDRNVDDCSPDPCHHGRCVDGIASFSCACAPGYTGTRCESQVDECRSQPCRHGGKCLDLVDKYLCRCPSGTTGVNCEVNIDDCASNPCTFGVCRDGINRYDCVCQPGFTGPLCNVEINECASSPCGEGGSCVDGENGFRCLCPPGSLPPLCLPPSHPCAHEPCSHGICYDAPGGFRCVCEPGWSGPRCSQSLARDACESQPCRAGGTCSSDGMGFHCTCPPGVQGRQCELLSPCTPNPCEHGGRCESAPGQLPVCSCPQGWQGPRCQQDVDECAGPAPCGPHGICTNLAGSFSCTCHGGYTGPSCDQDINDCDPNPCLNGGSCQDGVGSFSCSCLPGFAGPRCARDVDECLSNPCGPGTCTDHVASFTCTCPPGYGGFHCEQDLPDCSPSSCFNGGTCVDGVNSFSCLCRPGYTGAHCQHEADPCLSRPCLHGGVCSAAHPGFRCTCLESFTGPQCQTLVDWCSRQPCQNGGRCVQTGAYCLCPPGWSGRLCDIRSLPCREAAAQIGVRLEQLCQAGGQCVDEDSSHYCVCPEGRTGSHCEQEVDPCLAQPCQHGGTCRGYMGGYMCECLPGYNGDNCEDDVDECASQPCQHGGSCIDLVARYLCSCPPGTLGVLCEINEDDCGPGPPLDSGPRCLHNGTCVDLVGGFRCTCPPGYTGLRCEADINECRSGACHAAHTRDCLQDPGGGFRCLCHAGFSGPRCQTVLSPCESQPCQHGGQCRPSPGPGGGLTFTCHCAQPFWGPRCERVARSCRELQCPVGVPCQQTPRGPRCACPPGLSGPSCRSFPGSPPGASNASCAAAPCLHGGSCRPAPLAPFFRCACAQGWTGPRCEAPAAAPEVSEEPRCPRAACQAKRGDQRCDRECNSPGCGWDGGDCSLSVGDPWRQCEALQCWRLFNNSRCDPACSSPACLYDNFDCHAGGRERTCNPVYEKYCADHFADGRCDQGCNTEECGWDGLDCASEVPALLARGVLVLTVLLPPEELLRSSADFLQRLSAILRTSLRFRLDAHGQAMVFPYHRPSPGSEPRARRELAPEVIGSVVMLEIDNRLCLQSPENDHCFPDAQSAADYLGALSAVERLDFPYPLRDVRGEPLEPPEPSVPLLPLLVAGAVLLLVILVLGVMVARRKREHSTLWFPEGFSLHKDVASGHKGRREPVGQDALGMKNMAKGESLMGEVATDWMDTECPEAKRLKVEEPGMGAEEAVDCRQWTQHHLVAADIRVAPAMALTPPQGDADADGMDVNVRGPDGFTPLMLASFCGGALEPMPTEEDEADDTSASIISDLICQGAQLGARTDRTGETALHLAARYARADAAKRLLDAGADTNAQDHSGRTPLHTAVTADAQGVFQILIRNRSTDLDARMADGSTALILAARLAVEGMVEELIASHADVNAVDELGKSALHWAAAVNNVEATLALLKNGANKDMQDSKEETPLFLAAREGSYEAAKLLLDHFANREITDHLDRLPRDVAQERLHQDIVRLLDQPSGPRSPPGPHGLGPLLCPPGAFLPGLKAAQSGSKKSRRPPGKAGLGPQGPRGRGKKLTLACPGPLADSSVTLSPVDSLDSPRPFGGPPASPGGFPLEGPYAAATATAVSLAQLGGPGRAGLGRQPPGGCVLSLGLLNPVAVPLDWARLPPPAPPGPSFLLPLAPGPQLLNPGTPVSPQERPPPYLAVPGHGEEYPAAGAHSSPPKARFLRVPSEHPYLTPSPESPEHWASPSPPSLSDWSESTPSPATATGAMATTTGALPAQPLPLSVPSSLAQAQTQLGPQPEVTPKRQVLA

[20] = small-molecule microarray binders of probe aEGFR, primary screen, biochemical, biotinylated probe, 635/667 nm fluorescence (AID 1097); conditions: higher = more signal;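 further: probe is a biotinylated anti-EGFR antibody binding compounds printed on slides; score combines fluorescence near 667 nm and signal to noise of each spot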

Row | SMILES | composite z-score [1] | composite z-score [2] | composite z-score [3] | composite z-score [4] | composite z-score [5] | composite z-score [6] | composite z-score [7] | z-score [8] | composite z-score [9] | composite z-score [10] | composite z-score [11] | z-score [12] | z-score [13] | z-score [14] | composite z-score [15] | z-score [16] | composite z-score [17] | composite z-score [18] | composite z-score [19] | composite z-score [20]
1 | CC(C)CON=C1C[C@@H](O)[C@@H](O)[C@@H]2[C@@H]3C(=O)N(C(C)(C)C)C(=O)[C@@H]3CC[C@@H]12 | -0.7 | 2.77 | -0.243 | -0.541 | -0.483 | -0.517 | 0.694 | 0.0071 (inactive) | -0.0117 | -0.303 | 1.37 | 0.118 (inactive) | -0.182 (inactive) | -0.147 (inactive) | -0.495 | 0.222 (inactive) | -0.317 | 1.02 | -0.269 | -0.0638
2 | CC(=O)OC[C@H]1O[C@@H](ON=C(C)CCN2CCCCc3nc(C)c(C)cc32)[C@H](OC(C)=O)[C@@H](OC(C)=O)[C@@H]1OC(C)=O | -0.587 | 0.515 | -0.0801 | 0.751 | 1 | 0.853 | 1.16 | 0.694 (inactive) | 0.551 | 0.0881 | 1.53 | -0.61 (inactive) | -0.149 (inactive) | -0.175 (inactive) | 1.07 | -0.871 (inactive) | -0.0179 | 0.708 | 0.927 | 0.145
3 | O=C1C=C[C@@H](O)[C@@H]2[C@@H]3C(=O)N(Cc4ccccc4)C(=O)[C@@H]3CC[C@@H]12 | -0.496 | -0.0062 | -0.171 | 0.373 | 0.632 | 0.159 | 0.543 | -0.895 (inactive) | 0.0563 | 0.226 | -0.136 | 0.0129 (inactive) | -0.676 (inactive) | -0.795 (inactive) | 0.0218 | 0.575 (inactive) | -0.147 | 0.562 | 0.798 | -0.104
4 | CC(=O)OC[C@H]1O[C@H](CC=NO[C@@H](C)c2cn([C@H](CO)Cc3ccccc3)nn2)C=C[C@@H]1OC(C)=O | -0.513 | 0.386 | -0.104 | 0.649 | 0.804 | 1.24 | 0.732 | 0.386 (inactive) | 0.275 | 0.225 | 1.56 | -0.283 (inactive) | -0.359 (inactive) | -0.346 (inactive) | 0.96 | -0.477 (inactive) | -0.0137 | 0.336 | 0.55 | 0.0035
5 | CC(=O)OC[C@H]1O[C@H](CC=NOC[C@@H](O)COCc2ccco2)C=C[C@@H]1OC(C)=O | -0.37 | 2.66 | -0.186 | -0.153 | -0.315 | -0.974 | 0.717 | -1.31 (inactive) | 0.621 | 0.212 | 1.54 | 0.441 (inactive) | -0.0992 (inactive) | 0.116 (inactive) | -0.275 | 0.53 (inactive) | 0.0658 | 1.77 | -0.084 | 0.495
